Assay [1] can be described thus: qHTS assay to identify aromatase inhibitors - cell viability counter screen (AID 743084).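 Note: cells stimulated with testosterone during compound exposure; nearly all actives have a fitted effect of over 55% in size.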 Note: potency is the fitted concentration of half-maximal effect.
Assay [2] is described as follows: qHTS assay to identify small molecule that activate the aryl hydrocarbon receptor (AhR) signaling pathway - cell viability counter screen (AID 743086).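 Note: HepG2 liver cells carrying the AhR DRE luciferase reporter; series mostly up to about 70 µM; nearly all actives have a fitted effect of over 45% in size.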 An outline of the steps:
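Cytotoxicity counter screen: CellTiter-Fluor signal (30 min, 37 C) in 4000 HepG2 cells/well carrying the DRE-luciferase reporter, following 24 h compound exposure at 37 C.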

Assay [3] concerns the target Peroxisome proliferator-activated receptor gamma (Homo sapiens) (UniProt P37231). Put plainly: qHTS assay to identify small molecule agonists of the peroxisome proliferator-activated receptor gamma (PPARg) signaling pathway (AID 743094; active = well fitted activation curve with a large enough effect in the signal ratio in the repeat runs, not every such curve was filed as active; the % refers to the signal ratio). An outline of the steps: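 Cells from the PPARg UAS-bla HEK293H line are plated and incubated 5 h at 37C. Compounds in DMSO are pinned in and left 17 h at 37C. LiveBLAzer B/G substrate is then added for 1 h at room temperature before fluorescence is measured.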

Assay [4] is described as follows: qHTS assay to identify small molecule antagonists of the peroxisome proliferator-activated receptor gamma (PPARg) signaling pathway - cell viability counter screen (AID 743194). Note: nearly all actives have a fitted effect of over 55% in size. Summed up:
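Viability was measured as CellTiter-Glo luminescence in GeneBLAzer PPARg UAS-bla HEK293H cells. These cells had been exposed 17 h at 37 C to compounds together with rosiglitazone at 50 nM final, with the beta-lactamase readout taken in the same wells.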

A short description of assay [5]: qHTS assay for small molecule agonists of the antioxidant response element (ARE) signaling pathway - cell viability counter screen (AID 743203; calls by dose curve; note: nearly all actives have a fitted effect of over 55% in size). Summed up: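 Cytotoxicity was tested in parallel with the ARE reporter screen. ARE-bla HepG2 cells were exposed to compounds for 16 hrs, and viability was taken from CellTiter-Glo luminescence.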
Assay [6] is described as follows: qHTS assay for small molecule activators of the heat shock response signaling pathway - cell viability counter screen (AID 743209). Note: nearly all actives have a fitted effect of over 50% in size. An outline of the steps: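 Cytotoxicity counter screen run in parallel with the HSE beta-lactamase reporter, using the same wells. HeLa HSE-bla cells received compound for 5 h at 37 C; ATP-based CellTiter-Glo luminescence was measured after 30 min at room temperature.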

A short description of assay [7]: qHTS assay for small molecule activators of the heat shock response signaling pathway (AID 743210; active = well fitted activation curve with a large enough effect in the signal ratio in the repeat runs, with a control signal flat, not every such curve was filed as active; the % refers to the signal ratio;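 note: HeLa cells with beta-lactamase reporter driven by heat shock elements; series mostly up to about 63 µM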). Summed up:
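Fluorescence from a cleaved B/G FRET substrate (2.5 h, room temp) reports HSE-driven beta-lactamase in HeLa cells treated 5 h at 37 C with DMSO-dissolved compounds.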

A short description of assay [8]: qHTS assay to identify small molecule agonists of the peroxisome proliferator-activated receptor delta (PPARd) signaling pathway - cell viability counter screen (AID 743211). Note: nearly all actives have a fitted effect of over 55% in size. Summed up:
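Read-out: CellTiter-Glo luminescence, 30 min RT, measured in the same wells as the beta-lactamase reporter. Cells: GeneBLAzer PPAR delta UAS-bla HEK293H, 3000 cells/well, compound exposure 17 h at 37C.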

In assay [9] the target is Peroxisome proliferator-activated receptor delta (Homo sapiens) (UniProt Q03181). Put plainly: qHTS assay to identify small molecule agonists of the peroxisome proliferator-activated receptor delta (PPARd) signaling pathway (AID 743212; calls by dose curve). Summed up:
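Steps: seed PPARd-bla HEK293H cells; incubate 5 h, 37 C, 5% CO2; add compounds in DMSO; incubate, 37 C; add LiveBLAzer B/G FRET substrate; hold 2 h at room temperature; measure fluorescence.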

Assay [10] is described as follows: qHTS assay to identify small molecule antagonists of the peroxisome proliferator-activated receptor delta (PPARd) signaling pathway - cell viability counter screen (AID 743213). Note: nearly all actives have a fitted effect of over 50% in size. Summed up:
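Luminescence from CellTiter-Glo, added after the bla read and incubated 30 min at room temperature, gives viability of HEK293H PPARd-bla cells exposed to compounds for 17 h at 37 C with 300 nM L165041.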

Assay [11] addresses Peroxisome proliferator-activated receptor delta (Homo sapiens) (UniProt Q03181). The assay can be described thus: qHTS assay to identify small molecule antagonists of the peroxisome proliferator-activated receptor delta (PPARd) signaling pathway (AID 743215; active = well fitted inhibition curve with a large enough effect in the signal ratio in the repeat runs, not every such curve was filed as active; the % refers to the signal ratio;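 note: cells stimulated with agonist L165041 at 300 nM final during compound exposure; series mostly up to about 62 µM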). An outline of the steps:
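Cells: HEK293H with a UAS-driven beta-lactamase reporter responsive to PPARd. Compounds were co-added with L165041 (300 nM, final) and incubated 17 h at 37 C before a 2 h room-temperature FRET substrate step and fluorescence reading.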

Assay [12] is described as follows: qHTS assay to identify small molecule agonists of the farnesoid-X-receptor (FXR) signaling pathway - cell viability counter screen (AID 743218). Note: nearly all actives have a fitted effect of over 45% in size. An outline of the steps:
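Cells were seeded, left 5 h at 37 C and 5% CO2, then dosed with compound in DMSO for 16 h. After the beta-lactamase FRET read, CellTiter-Glo was added and luminescence measured 30 min later.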

A short description of assay [13]: qHTS assay to identify small molecule antagonists of the farnesoid-X-receptor (FXR) signaling pathway - cell viability counter screen (AID 743221; active = well fitted cell-killing curve with a large enough effect in the repeat runs, not every such curve was filed as active; note: nearly all actives have a fitted effect of over 50% in size). An outline of the steps:
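HEK 293T FXR-bla cells, 5 h pre-incubation; compound + CDCA 50 uM final, 16 h, 37 C; beta-lactamase FRET read first, then CellTiter-Glo luminescence, 30 min RT.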

Assay [14] has as its target Peroxisome proliferator-activated receptor gamma (Homo sapiens) (UniProt P37231). The assay can be described thus: qHTS assay to identify small molecule antagonists of the peroxisome proliferator-activated receptor gamma (PPARg) signaling pathway (AID 743191; calls by dose curve; note: series mostly up to about 63 µM; nearly all actives have a fitted effect of over 30% in size). An outline of the steps:
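Beta-lactamase reporter under UAS control in HEK293H PPARg-bla cells; compound treatment 17 h at 37C. Read-out: fluorescence intensity after 1 h room-temperature incubation with LiveBLAzer B/G FRET substrate.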

The target of assay [15] is Bile acid receptor (Homo sapiens) (UniProt Q96RI1). Put plainly: qHTS assay to identify small molecule antagonists of the farnesoid-X-receptor (FXR) signaling pathway (AID 743217; active = well fitted inhibition curve with a large enough effect in the signal ratio in the repeat runs, not every such curve was filed as active; the % refers to the signal ratio). An outline of the steps:
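Cells carrying a UAS-driven beta-lactamase reporter (GeneBLAzer FXR-UAS-bla HEK 293T) were plated and rested 5 h at 37 °C. Compounds in DMSO were added alongside chenodeoxycholic acid agonist at 50 uM final and left 16 h at 37 °C before FRET substrate readout.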

For assay [16] the target is unchanged. Put plainly: qHTS assay to identify small molecule agonists of the farnesoid-X-receptor (FXR) signaling pathway (AID 743220; active = well fitted activation curve with a large enough effect in the signal ratio in the repeat runs, not every such curve was filed as active; the % refers to the signal ratio). Summed up:
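FXR-UAS-bla HEK 293T cells carrying a UAS-driven beta-lactamase reporter were plated for 5 h at 37C/5% CO2, then exposed to DMSO-dissolved Tox21 10K compounds for 16 h at 37C. A LiveBLAzer B/G FRET substrate was loaded for 2 h at room temperature before fluorescence reading.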

Assay [17] is described as follows: qHTS assay for small molecule agonists of the antioxidant response element (ARE) signaling pathway (AID 743202; active = well fitted activation curve with a large enough effect in the signal ratio in the repeat runs, not every such curve was filed as active; the % refers to the signal ratio). An outline of the steps: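 Beta-lactamase reporter activity, read as fluorescence intensity, reflects ARE/Nrf2 pathway induction in HepG2 cells after 16 h compound exposure at 37 C; substrate loading was 2 h at room temperature.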
Assay [18] concerns the target Vitamin D3 receptor (Homo sapiens) (UniProt P11473). The assay can be described thus: qHTS assay to identify small molecule antagonists of the vitamin D receptor (VDR) signaling pathway (AID 743223; active = well fitted inhibition curve with a large enough effect in the signal ratio in the repeat runs, not every such curve was filed as active; the % refers to the signal ratio). Summed up:
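Beta-lactamase reporter read-out: FRET substrate fluorescence after 2 h at room temperature, following 16 h exposure of VDR-bla cells to test compound plus 3 nM (final) 1alpha,25-dihydroxyvitamin D3 agonist at 37C.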

For assay [19] the target is unchanged. Put plainly: qHTS assay to identify small molecule agonists of the vitamin D receptor (VDR) signaling pathway (AID 743222; calls by dose curve). An outline of the steps: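 Cells carrying a VDR-driven beta-lactamase reporter are seeded at 2,000 per well and rested 4 h. Compounds in DMSO are added for 16 h at 37C, and FRET substrate fluorescence is measured after 2 h at room temperature.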

Each structure is given as a SMILES string. Inconclusive results are not listed. The source made the active and inactive calls. Unless noted, calls come from the whole dose curve; as a rule, active = well fitted curve in the direction sought with a large enough effect in the repeat runs; inconclusive = weak or mixed curves; inactive = no such curve, though single readings can be large; an effect the other way counts as inactive or inconclusive.

Peroxisome proliferator-activated receptor delta (Homo sapiens), sequence (Q03181 whole entry, looked up): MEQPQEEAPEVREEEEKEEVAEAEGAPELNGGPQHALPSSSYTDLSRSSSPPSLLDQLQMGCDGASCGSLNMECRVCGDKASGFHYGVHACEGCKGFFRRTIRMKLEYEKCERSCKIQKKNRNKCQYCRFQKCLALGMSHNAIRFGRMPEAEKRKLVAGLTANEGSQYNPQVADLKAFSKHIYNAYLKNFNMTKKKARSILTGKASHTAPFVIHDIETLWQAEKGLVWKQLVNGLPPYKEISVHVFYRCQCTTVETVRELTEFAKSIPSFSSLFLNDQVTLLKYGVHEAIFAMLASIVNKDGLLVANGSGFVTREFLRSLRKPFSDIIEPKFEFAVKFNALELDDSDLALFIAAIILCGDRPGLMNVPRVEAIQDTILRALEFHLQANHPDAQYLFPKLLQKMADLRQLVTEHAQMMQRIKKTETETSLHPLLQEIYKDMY
Vitamin D3 receptor (Homo sapiens), sequence (P11473 whole entry, looked up): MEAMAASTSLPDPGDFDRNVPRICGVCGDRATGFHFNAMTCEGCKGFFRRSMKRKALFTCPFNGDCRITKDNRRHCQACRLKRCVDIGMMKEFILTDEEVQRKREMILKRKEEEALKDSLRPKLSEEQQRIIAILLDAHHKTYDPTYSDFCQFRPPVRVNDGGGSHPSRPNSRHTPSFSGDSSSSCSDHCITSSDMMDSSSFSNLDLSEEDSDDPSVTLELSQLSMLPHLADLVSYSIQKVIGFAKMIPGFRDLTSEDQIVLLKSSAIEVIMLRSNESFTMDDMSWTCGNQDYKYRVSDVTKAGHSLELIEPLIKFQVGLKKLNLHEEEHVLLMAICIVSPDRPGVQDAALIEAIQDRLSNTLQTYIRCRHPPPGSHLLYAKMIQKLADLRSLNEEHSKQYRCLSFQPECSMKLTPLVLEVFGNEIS
Bile acid receptor (Homo sapiens), sequence (Q96RI1 whole entry, looked up): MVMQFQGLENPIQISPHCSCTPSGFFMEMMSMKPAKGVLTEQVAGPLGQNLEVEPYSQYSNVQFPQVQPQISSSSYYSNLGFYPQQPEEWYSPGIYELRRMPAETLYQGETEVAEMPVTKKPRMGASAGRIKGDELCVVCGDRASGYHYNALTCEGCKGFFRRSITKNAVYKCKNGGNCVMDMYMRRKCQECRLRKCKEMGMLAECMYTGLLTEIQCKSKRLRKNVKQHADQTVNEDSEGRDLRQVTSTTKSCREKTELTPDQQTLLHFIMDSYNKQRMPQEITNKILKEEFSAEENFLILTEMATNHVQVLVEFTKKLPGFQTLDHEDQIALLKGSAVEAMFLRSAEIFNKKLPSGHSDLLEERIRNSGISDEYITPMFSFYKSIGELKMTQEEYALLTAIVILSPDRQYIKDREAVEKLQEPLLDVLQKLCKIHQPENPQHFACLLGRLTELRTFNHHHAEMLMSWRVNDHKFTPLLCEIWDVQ
Peroxisome proliferator-activated receptor gamma (Homo sapiens), sequence (P37231 whole entry, looked up): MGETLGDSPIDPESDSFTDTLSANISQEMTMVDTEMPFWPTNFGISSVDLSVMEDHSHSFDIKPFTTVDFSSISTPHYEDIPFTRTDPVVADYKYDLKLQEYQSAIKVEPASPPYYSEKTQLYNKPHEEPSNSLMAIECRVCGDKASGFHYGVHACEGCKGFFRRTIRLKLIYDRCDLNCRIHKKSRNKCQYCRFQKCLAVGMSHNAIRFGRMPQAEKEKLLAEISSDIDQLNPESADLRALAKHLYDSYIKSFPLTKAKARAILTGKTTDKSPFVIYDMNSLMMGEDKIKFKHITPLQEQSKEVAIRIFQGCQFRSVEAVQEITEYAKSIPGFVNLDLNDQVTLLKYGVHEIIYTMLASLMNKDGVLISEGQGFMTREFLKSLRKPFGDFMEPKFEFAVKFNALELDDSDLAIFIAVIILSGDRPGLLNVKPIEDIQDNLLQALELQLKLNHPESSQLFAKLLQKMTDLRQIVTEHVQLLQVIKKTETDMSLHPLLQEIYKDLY

As to `CC(C)Oc1ccccc1O`, the Potency result in assay [1], in assay [2], in assay [3], in [4], in assay [5] and in [8] was “inactive” throughout. Also, the Potency result in [9], in [10], in assay [12] and in assay [13] was “inactive” each time. Further, the call in assay [6], in assay [7] and in [11] was inactive.
For `Nc1ccc(-c2ccc(F)cc2)cc1`, the Potency result in [1], in assay [2], in assay [3], in [14], in [5] and in assay [8] was “inactive” throughout. Besides, the Potency entry in assay [9], in [10] and in [13] was “inactive” throughout. In addition, the compound was called inactive in [6], in [7], in [15] and in assay [16].
`CC(C)=CCC/C(C)=C/C=N/O`: the Potency entry in [1], in assay [2], in assay [3], in [4], in assay [17] and in assay [5] was “inactive” in each case. The Potency result in assay [8], in assay [9], in [10], in assay [12] and in assay [13] was “inactive” each time. The call in assay [6], in [7], in [11], in assay [15], in assay [16] and in [18] was inactive.
As for `c1ccc(-c2ccc(-c3ccccc3)cc2)cc1`, the Potency entry in assay [1], in assay [2], in assay [3], in assay [4], in [5] and in assay [8] was “inactive” throughout. Further, the Potency result in assay [9], in assay [10], in [12] and in [13] was “inactive” throughout. The result in assay [6], in assay [11], in assay [15], in assay [16] and in assay [18] was inactive.
As for `C(/C=C/C=C/Nc1ccccc1)=Nc1ccccc1`, the Potency result in [1], in assay [2], in [3], in [5], in assay [8] and in assay [10] was “inactive” throughout. For the same compound, the Potency entry in [12] and in assay [13] was “inactive” each time. Also, the call in assay [6], in assay [7], in [11], in assay [15], in assay [16] and in [19] was inactive. Moreover, in assay [18], the result was inactive.
On to `CC(=O)c1cccnc1`, for which the Potency entry in assay [1], in assay [2], in assay [3], in assay [5], in assay [9] and in assay [10] was “inactive” in each case. For the same compound, the Potency result in assay [12] and in assay [13] was “inactive” each time. Moreover, the call in [6], in assay [11] and in assay [19] was inactive.
Regarding `CC(C(=O)O)c1ccc(/C=C2\CCCCC2=O)cc1` (stereo not given), the Potency entry in [1], in [2], in assay [14], in [4], in assay [5] and in assay [8] was “inactive” each time. In addition, the Potency result in assay [9], in assay [10], in [12] and in assay [13] was “inactive” throughout. The compound was called inactive in assay [6], in assay [7], in [11] and in assay [19].
As to `Cc1cccc(C)c1NC(=O)CN1CCCC1`, the Potency result in [1], in assay [2], in assay [3], in assay [14], in assay [17] and in assay [5] was “inactive” throughout. In addition, the Potency entry in assay [8], in assay [10], in assay [12] and in [13] was “inactive” throughout. For the same compound, the result in [6], in [7] and in [19] was inactive.
As to `CCOc1cc(OCC)c(C(C)=O)cc1OCC`, the Potency in assay [1] was 26.8 µM (active). The Potency entry in assay [2], in assay [3], in assay [14], in [5], in [8] and in assay [9] was “inactive” in each case. The Potency entry in [10] and in assay [12] was “inactive” in each case. The outcome in [6], in assay [11], in [15], in assay [16] and in assay [18] was inactive.
